SARS PLP yeast: SARS-CoV PLP inhibition in yeast | Potency, µM (top dose mostly 32.9 µM), for the others: at the highest dose activity, positive = growth rescue, most hits filed as activators | AID 485353 | S. cerevisiae expressing SARS-CoV PLpro, growth rescue | 330,000 compounds, 0.19% hits; calls by dose curve; further: 0% is about no effect; nearly all actives have a fitted effect of over 55% in size
Pf growth 96h: P. falciparum growth inhibition at 96 hours; P. falciparum luciferase reporter growth, 96 h; Potency, µM (top dose mostly 28.7 µM), without a hit: top-dose activity change, negative = inhibition, usual class: inhibitors; 320,000 compounds, 6.9% hits; AID 504834; further: on the % scale 0 is the no-effect control and ±100 the full control effect
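P. falciparum expressing integrated firefly luciferase, in erythrocytes at 2% hematocrit, 0.05% parasitemia, incubated with compounds 96 h at 37 C, 5% CO2. Growth inhibition read as loss of luminescence; two-generation exposure targets delayed-death apicoplast inhibitors.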
Pf growth 48h: P. falciparum growth inhibition at 48 hours (one generation); P. falciparum luciferase growth in erythrocytes, 48 h; 310,000 compounds, 5.9% hits; Potency, µM (titrated, usually from 28.7 µM), without a hit: top-dose activity change, negative = inhibition, usual class: inhibitors; further: on the % scale 0 is the no-effect control and ±100 the full control effect
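A one-generation exposure of luciferase-tagged malaria parasites in RPMI 1640/Albumax erythrocyte culture, 37 C and 5% CO2. Inhibition is inferred from decreased luminescence after adding detection reagent.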
NS1 inh: inhibitors of influenza NS1 protein function; AID 2326; Potency, µM (highest dose often 46.1 µM), for inactives: top-dose activity, positive = more growth; 270,000 compounds, 0.4% hits; calls by dose curve; further: actives are rising curves; nearly all actives have a fitted effect of over 50% in size
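Compounds were scored for reversing the slow growth caused by influenza A NS1 in S. cerevisiae, measured by optical density at 600 nm. Assay medium contained 2% galactose at pH 6.0; NS1-free yeast of the same strain were the positive control.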
Numbers without * were called inactive; ? = inconclusive; · = no result shown; ! = repeats disagree; [ ] = remark or other dose. Sampled rows, rich in hits. Any-hit rate of the full collection: about 10%. Unless noted, the call rests on the fitted dose curve; in most records, active means well fitted inhibition curve with a large enough effect; inconclusive means small, poorly fitted or top-dose-only effect, or another doubt; inactive means no such curve, though single readings can be large or run the other way. Potency means the concentration at half of the fitted maximal effect.

SMILES	SARS PLP yeast	Pf growth 96h	Pf growth 48h	NS1 inh
COc1ccc(OCC(=O)Nc2nccs2)cc1	-2%	30%	110%	-7%
COc1ccc(-c2[nH]ncc2CN(C)CCCN2CCOCC2)cc1F	0%	?	-13%	4%
N[C@@H](CP(=O)(O)O)C(=O)O	·	·	·	0%
Cc1ccc(S(=O)(=O)N2CCN(C(=O)CCc3c[nH]c4ccccc34)CC2)c(C)c1	-4%	7.4µM*	?	·
COC(CNC(=O)c1ccc2c(c1)nc(C)n2-c1cccc(C)c1)OC	0%	21%	-8%	7%
S=P(C1CCCCC1)(C1CCCCC1)[C@H](c1cccnc1)N1CCCC1	·	·	·	-8%
Cc1nc(NC2=NCN(C3CCCCC3C)CN2)nc2ccccc12 (configuration not stated)	0%	?	13µM*	-10%
C=CCn1c(C)cc(C(=O)CSc2nnc(Cc3ccccc3)o2)c1C	?	?	7%	-105%
CC(C)OP(=O)(OC(C)C)/C(C=O)=N\Nc1ccc([N+](=O)[O-])cc1	-1%	?	?	-84%
CN(C(=O)C1CCN(S(=O)(=O)c2cccs2)CC1)C1CCCCC1	-2%	1.7µM*	-16%	2%
CN(C)CCC1c2ccc(Cl)cc2CCc2cccnc21 (configuration not stated) (tested in a mixture with another compound)	1%	?	?	4%
CS(=O)(=O)c1ccc(Cl)c(C(=O)Nc2ccc3nc(N4CCOCC4)sc3c2)c1	0%	?	?	·
O=C(COc1ccc(Cl)cc1)NCc1nnc(SCC(=O)Nc2ccccc2)o1	16%	?	·	-5%
C/C(Cc1ccccc1)=N\NC(=O)c1ccc(F)cc1	-4%	?	15%	3%
CC[n+]1c(/C=C/c2ccc(N(C)C)cc2)ccc2ccccc21	-131%	0.41µM*	0.66µM*	-35%
CCCCOc1ccc(CC2CCC(=O)NC2=O)cc1 (configuration not stated)	0%	44%	8%	-4%
Cn1c(SCc2nc3ccccc3c(=O)[nH]2)nc2ccccc21	-2%	-12%	11%	-5%
Nc1ccc2nc(CCCCCCCCc3nc4ccc(N)cc4[nH]3)[nH]c2c1	2%	6%	7.4µM*	·
C=CCn1c(SCCCCCC)nc(O)cc1=O	-13%	6.6µM*	-6%	?
Cc1ccc(C(=O)OCC(=O)NC(=O)c2ccccc2)o1	-3%	35%	3%	·
CC(C)(C)c1ccc(NC(=O)CN2C(=O)NC(C)(C3CC3)C2=O)cc1 (configuration not stated)	-2%	10%	-7%	·
CC(=O)OC1C(OC(C)=O)N(C(C)=O)C(=O)N1C(C)=O (configuration not stated)	2%	9.3µM*	-4%	-2%
N/C(=N\OC(=O)C1CC1)c1ccc([N+](=O)[O-])s1	-4%	6.6µM*	?	-4%
Cn1c(-c2ccccc2)cnc1SCc1nc2ccccc2c(=O)[nH]1	-15%	2.3µM*	198%	-17%
CC(C)CC(NC(=O)OC(C)(C)C)c1cn([C@@H](Cc2ccc(O)cc2)C(=O)N2CCN(C(=O)OC(C)(C)C)CC2)nn1 (some centres not stated)	1%	4.7µM*	?	0%
SMILES	SARS PLP yeast	Pf growth 96h	Pf growth 48h	NS1 inh
O=C(O)[C@@H]1C[C@H]1[C@@H](NP(=O)(c1ccccc1)c1ccccc1)c1ccccc1	18%	-10%	4%	5%
COc1ccc(SC[C@H](Cc2ccccc2)N2CCN(C)CCC2=O)cc1	1%	10µM*	13µM*	1%
Cc1ccc2c(CN3C(=O)NC(C)(c4ccc5c(c4)OCO5)C3=O)cc(=O)oc2c1 (configuration not stated)	5%	?	4.1µM*	4%
COc1ccc(CN2CC(=O)N(c3cc(Cl)ccc3OC)C2=S)cc1OC	0%	-4%	9.3µM*	0%
CC1=C(/C=C/C(C)=C/C=C/C(C)=C/CO)C(C)(C)CCC1	·	11µM*	?	·
Cc1cc(C)cc(C(=O)NC(CC(N)=O)c2ccc(N3CCCCCC3)c([N+](=O)[O-])c2)c1 (configuration not stated)	-4%	4%	9%	?
O=c1ccc(=O)n(-c2ccccc2)[nH]1	5%	49%	11%	-1%
COc1ccccc1N1CCN(C(CNS(=O)(=O)c2cc(F)ccc2F)c2cccnc2)CC1 (configuration not stated)	2%	?	?	7%
Cc1ccc(NS(=O)(=O)c2ccc3c(c2)CCC(=O)N3)cc1C	2%	-32%	6%	·
c1ccc(-n2ncc3c(NCc4cccnc4)ncnc32)cc1	-10%	20%	126%	-12%
Cc1cc(C(=O)O)ccc1N=Cc1c(O)ccc2ccccc12	-6%	12µM*	49%	14%
CC(=O)OCC#CCSc1nc2ccccc2n1C	22µM*	-7%	2%	-33%
CCn1c(-c2cc(C3CC3)nc3ccccc23)n[nH]c1=S	-26%	?	?	8%
COCC(=O)N1CCC(Oc2ccc(C(=O)NCCCC3CCCC3)cc2)CC1	-4%	7.4µM*	-1%	-23%
CCOC(=O)c1cn(-c2c(Cl)cccc2Cl)c2cc(Cl)c([N+](=O)[O-])cc2c1=O	13%	8.3µM*	13µM*	-2%
Cc1cc2nc(/N=C(\N)NC(=O)N3c4ccccc4Sc4ccccc43)nc(C)c2cc1C	-17%	?	8.3µM*	16%
Cc1ccccc1Nc1cc(C)c2c(O)cccc2n1	-12%	14%	?	-33%
CCN(CC)CCCn1c(C)cc2c(c1=O)C(c1ccc(OC)c(OC)c1OC)C(C#N)=C(N)O2 (configuration not stated)	8%	0.93µM*	?	-6%
Cc1cccn2c(=O)c(/C=C(\C#N)C(=O)NCc3ccco3)c(N3CCCCC3)nc12	-28%	2.9µM*	?	8%
Cc1ncsc1CCC(=O)N1CCCC(Nc2ccc(F)c(F)c2)C1 (configuration not stated)	-1%	12µM*	0%	5%
N#Cc1cc(O)c(-n2nnc3ccccc32)cc1C#N	-1%	-27%	22%	·
COc1cccc(C(=O)CC(=O)C(=O)Nc2cc(Cl)c(OC)cc2OC)c1	-4%	-23%	-5%	·
COc1cc(NC(=O)c2csc(-c3ccncc3)n2)cc(C(=O)Nc2cccc(C(F)(F)F)c2)c1	-9%	5.2µM*	?	8%
COC(=O)C(CC(=O)O)NCc1ccco1 (configuration not stated)	0%	-5%	4%	3%
CCC(CC)C(=O)Nc1cc([N+](=O)[O-])ccc1Cl	5%	7.4µM*	-1%	?

High-throughput results from PubChem BioAssay.
